Source: PubChem BioAssay

Experiment: binders from COS7 lysate, DM2A8 probe, primary screen, torsin A project, cell lysate, small-molecule microarray, fluorescence 635/667 (AID 1065)
Details: higher = more signal, COS7 lysate expressing mutant human TOR1A

Row | SMILES | composite z-score
1 | O=C1C[C@@H](O)[C@@H](O)[C@@H]2[C@@H]3C(=O)N(Cc4ccccc4)C(=O)[C@@H]3CC[C@@H]12 | 0.311
2 | CCN1C(=O)[C@H]2[C@H]3[C@H](O)[C@H](O)CC(=NOCC(C)C)[C@@H]3CC[C@H]2C1=O | 0.217
3 | COC(=O)CC=C[C@@H](C)[C@@H](C=NOC[C@H]1O[C@H](c2ccccc2)C=C[C@@H]1Oc1ccc(OC)cc1)OC | -0.0766
4 | CC(CCN1CCc2nc(-c3ccccc3)c(-c3ccccc3)cc2C1)=NOC[C@@H](O)[C@H]1O[C@@H]2OC(C)(C)O[C@@H]2[C@H]1O | 0.59
5 | O=C(NN=C1C[C@@H](O)[C@@H](O)[C@@H]2[C@@H]3C(=O)N(C4CCCCC4)C(=O)[C@@H]3CC[C@@H]12)OCc1ccccc1 | 0.2
6 | COc1ccc(O[C@H]2C=C[C@@H](c3ccccc3)O[C@@H]2CON=C(C)CCC(=O)OC[C@H]2O[C@H](c3ccccc3)C=C[C@@H]2Oc2ccc(OC)cc2)cc1 | -0.543

Experiment: binders of probe aFGF2 on microarray, primary screen, stem cell growth factor project, biochemical, small-molecule microarray, fluorescence 635/667 (AID 1067);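 further: measures binding of biotinylated aFGF2 protein to printed compounds on slides; z-score merges feature fluorescence and signal-to-noise across triplicate slides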
Details: higher = more signal

Row | SMILES | composite z-score
7 | CCOC(=O)NN=C1C[C@@H](O)[C@@H](O)[C@@H]2[C@@H]3C(=O)N([C@@H](C)c4ccccc4)C(=O)[C@@H]3CC[C@@H]12 | -0.0934
8 | COC(=O)[C@@H]1CC[C@H](C)[C@@H](c2ccc(C)cc2)N1C(=O)c1ccc(C=NO[C@@H](C)c2cn([C@H](CO)Cc3ccccc3)nn2)cc1 | -0.0943
9 | O=C1CCCC=C1C(O)CCOC(c1ccccc1)(c1ccccc1)c1ccccc1 (configuration not stated) | -0.144
10 | COC(=O)CC=C[C@@H](C)[C@@H]1C=C[C@H](O)[C@@H](CO)O1 | -0.106
11 | C[C@@H](ON=C1[C@H]2CCn3c(=O)n(-c4ccccc4)c(=O)n3[C@H]2[C@H](O)[C@@H]2O[C@H]12)c1cn([C@@H]2COC[C@H]2O)nn1 | -0.0529
12 | CO[C@@H]1COC(=O)[C@H](CCSC)NC(=O)CC=C[C@@H](C)COC(=O)CCC[C@H]1C | -0.167
13 | COc1cccc([C@@H]2Oc3ccc(OC)cc3C(=O)[C@H]2O)c1 | 0.0288
14 | C=CC1=C[C@H](O)[C@@H]2O[C@@H]2C12OCCCO2 | -0.204
15 | CCOC(=O)NN=C1C[C@@H](O)[C@@H](O)[C@@H]2[C@@H]3C(=O)N(Cc4ccccc4)C(=O)[C@@H]3CC[C@H]12 | -0.124
16 | COC(=O)[C@@H]1CC[C@H](C)[C@@H](c2ccc(C)cc2)N1C(=O)c1ccc(C=NO[C@H](C)c2cn([C@H](CO)Cc3ccccc3)nn2)cc1 | -0.0563
17 | COc1cc(O)c(C(=O)C=Cc2ccc3c(c2)OCO3)c(OC)c1 | 0.0198
18 | CCOC(=O)[C@H](CC(C)C)NC(=O)CCC1CC(OC(=O)NCc2cccc3ccccc23)CC2(CCCC(COC(=O)NCC3CCCCC3)O2)O1 (some centres not stated) | -0.0744
19 | Cc1cc2c(c(=O)o1)[C@@H](O)[C@H]1O[C@H]1C2=O | -0.0103
20 | Cc1ccc(S(=O)(=O)NC(CCc2ccccc2)CC(=O)C(C)(C)C)cc1 (configuration not stated) | -0.228
21 | C[C@@H](c1ccccc1)N1C(=O)[C@H]2[C@H]3[C@H](O)[C@H](O)CC(=NO[C@@H]4O[C@H](CO)[C@@H](O)[C@H](O)[C@H]4O)[C@@H]3CC[C@H]2C1=O | -0.0428
22 | CCN1C(=O)[C@@H]2[C@H]3C(=CC[C@@H]2C1=O)C1(OCCCO1)[C@H]1O[C@H]1[C@H]3O | -0.076
23 | CCOC(=O)[C@H](CC(C)C)NC(=O)CCC1CC(OC(=O)NCc2cccc3ccccc23)CC2(CCCC(COC(=O)NCCCN3CCCC3=O)O2)O1 (some centres not stated) | -0.131
24 | CC(=O)OC[C@H]1OC(ON=CC[C@@H]2C=C[C@H](OC(C)=O)[C@@H](COC(C)=O)O2)[C@H](OC(C)=O)[C@@H](OC(C)=O)[C@@H]1OC(C)=O (some centres not stated) | -0.076

Row | SMILES | composite z-score
25 | COc1ccc(O[C@@H]2[C@H](O)CO[C@@H]2C=Cc2ccccc2)cc1 | -0.0482
26 | O=C1[C@H]2[C@H]3[C@H](O)[C@H](O)CC(=NOC[C@@H](O)COCc4ccco4)[C@H]3CC[C@H]2C(=O)N1C[C@@H]1CCCO1 | -0.265
27 | CC(C)=CCCC(C)=CCON=C1C[C@@H](O)[C@@H](O)[C@@H]2[C@@H]3C(=O)N(C(C)(C)C)C(=O)[C@@H]3CC[C@@H]12 | -0.0473
28 | C#CCCCON=C1C[C@@H](O)[C@@H](O)[C@@H]2[C@@H]3C(=O)N(CCC(=O)OCC)C(=O)[C@@H]3CC[C@H]12 | -0.0502
29 | C[C@H]1CC[C@H]2C(=O)O[C@H](COc3ccc(C(C)(C)C)cc3)CN2[C@@H]1c1ccc(Br)cc1 | -0.053
30 | CC(C)=CCCC(C)=CCON=C1C[C@@H](O)[C@@H](O)[C@@H]2[C@@H]3C(=O)N(c4cccc(Oc5ccccc5)c4)C(=O)[C@@H]3CC[C@@H]12 | -0.0962
31 | COc1ccc(O[C@H]2C=C[C@@H](c3ccccc3)O[C@@H]2COC(=O)CCC(C)=NOC(C)CN2CCCc3nc(C)c(C)cc32)cc1 (some centres not stated) | -0.062
32 | COC(=O)[C@H](C)NC(=O)CCC1CC(OC(=O)NCc2cccc3ccccc23)CC2(CCCC(COC(=O)NCC(c3ccccc3)c3ccccc3)O2)O1 (some centres not stated) | -0.0092
33 | C=COC[C@@H]1CN2[C@@H](CC[C@@H](C)[C@@H]2c2ccc(Br)cc2)C(=O)O1 | -0.158
34 | CCOC(=O)[C@H](CC(C)C)NC(=O)CCC1CC(OC(=O)NCc2cccc3ccccc23)CC2(CCCC(COC(=O)NCCC(C)C)O2)O1 (some centres not stated) | -0.0547
35 | CCOC(=O)[C@H](Cc1ccccc1)NC(=O)CCC1CC(OC(=O)NCCc2ccc(F)cc2)CC2(CCCC(COC(=O)NCCc3ccccc3OC)O2)O1 (some centres not stated) | -0.0592
36 | CO[C@H](C1CCCCC1)[C@H](C)C=CCC(=O)OCCCc1ccccc1 | -0.155
37 | O=C1C[C@@H](O)[C@@H](O)[C@@H]2[C@@H]3C(=O)N(Cc4ccccc4)C(=O)[C@@H]3CC[C@@H]12 | -0.0573
38 | CCN1C(=O)[C@H]2[C@H]3[C@H](O)[C@H](O)CC(=NOCC(C)C)[C@@H]3CC[C@H]2C1=O | -0.142
39 | COC(=O)CC=C[C@@H](C)[C@@H](C=NOC[C@H]1O[C@H](c2ccccc2)C=C[C@@H]1Oc1ccc(OC)cc1)OC | -0.14
40 | CC(CCN1CCc2nc(-c3ccccc3)c(-c3ccccc3)cc2C1)=NOC[C@@H](O)[C@H]1O[C@@H]2OC(C)(C)O[C@@H]2[C@H]1O | -0.085
41 | O=C(NN=C1C[C@@H](O)[C@@H](O)[C@@H]2[C@@H]3C(=O)N(C4CCCCC4)C(=O)[C@@H]3CC[C@@H]12)OCc1ccccc1 | -0.0667
42 | COc1ccc(O[C@H]2C=C[C@@H](c3ccccc3)O[C@@H]2CON=C(C)CCC(=O)OC[C@H]2O[C@H](c3ccccc3)C=C[C@@H]2Oc2ccc(OC)cc2)cc1 | -0.141
